Inconclusive results are not listed. Where a call stands in place of a potency, no number is given. Activity calls are given as the source filed them. Calls come from the whole dose curve; as a rule, active = well fitted cell-killing curve with a large enough effect; inconclusive = small, poorly fitted or top-dose-only effect; inactive = flat fitted curve, though single readings scatter.
experiment: Cell Viability - LYMP2-011 (AID 969); settings: LYMP2-011 lymphoblastoid cells viability; series mostly up to 92.2 µM; note: nearly all actives have a fitted effect of over 60% in size
Method in brief: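 Acute toxicity is scored as a concentration-dependent drop in intracellular ATP of a human lymphoblastoid line after 24 hr treatment. Values are AC50s modeled with the Hill equation.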

Row | SMILES | Potency
1 | CCCCCCc1ccc(-c2ccc(C#N)cc2)cc1 | inactive
2 | CCCCCCCCOc1ccc(C(=O)O)cc1 | inactive
3 | Oc1c(Cl)cc(Cl)c(Cl)c1Cl | inactive
4 | CC(C)OCC1CO1 (stereo unspecified) | inactive
5 | C/C(Cl)=C/CCl | inactive
6 | CCCCNCC | inactive
7 | c1ccc(COCc2ccccc2)cc1 | inactive
8 | O=[N+]([O-])c1cccc(I)c1 | inactive
9 | c1ccc2c(c1)ccc1ccccc12 | inactive
10 | Nc1ccc(N=Nc2ccccc2)c(N)c1 | inactive
11 | Oc1ccc2c(c1)OCO2 | inactive
12 | c1ccncc1 | inactive
13 | CC(=O)OC1CC(C)OC(C)O1 (stereo unspecified) | inactive
14 | O=C(OCc1ccccc1)c1ccccc1O | inactive
15 | CCCCOC(=O)COc1ccc(Cl)cc1Cl | inactive
16 | CC(=O)OC(C(=O)c1ccccc1)c1ccccc1 (stereo unspecified) | inactive
17 | CCCCCCN | inactive
18 | CC(=O)Nc1cccc(C)c1 | inactive
19 | C[C@@H]1CC2(OC(O)[C@]3(C)O[C@H]23)O[C@H]2C[C@@]3(C)[C@@H]4CC[C@H]5C(C)(C)C(O[C@@H]6OC[C@@H](O)[C@H](O)[C@H]6O)CC[C@@]56C[C@@]46CC[C@]3(C)[C@@H]12 (stereo partly specified) | inactive
20 | O=[N+]([O-])c1ccccc1Nc1ccccc1 | inactive
21 | C=CC1CO1 (stereo unspecified) | inactive
22 | CCOC(=O)C1OC1c1ccccc1 (stereo unspecified) | inactive

experiment: Cell Viability - LYMP2-013 (AID 970); settings: LYMP2-013 lymphoblastoid cells viability; series mostly up to 92.2 µM;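 note: cells exposed to compound for 24 h at 37 °C; nearly all actives have a fitted effect of over 55% in size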; note: potency is the fitted concentration of half-maximal effect
Method in brief: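 Acute toxicity was measured in human lymphoblastoid cells (2500/well) exposed to compound titrations for 24 hr, with ATP luminescence (CellTiter-Glo) as read-out and AC50 fitted by Hill equation.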

Row | SMILES | Potency
23 | CCCCCCc1ccc(-c2ccc(C#N)cc2)cc1 | inactive
24 | Nc1cnn([C@@H]2O[C@H](CO)[C@@H](O)[C@H]2O)c(=O)n1 | inactive
25 | CCCCCCCCOc1ccc(C(=O)O)cc1 | inactive
26 | Oc1c(Cl)cc(Cl)c(Cl)c1Cl | inactive
27 | CC(C)OCC1CO1 (stereo unspecified) | inactive
28 | C/C(Cl)=C/CCl | inactive
29 | CCCCNCC | inactive
30 | O=c1[nH]ncc2ccccc12 | inactive
31 | c1ccc(COCc2ccccc2)cc1 | inactive
32 | O=[N+]([O-])c1cccc(I)c1 | inactive
33 | Nc1ccc2c(c1)C(=O)c1ccccc1C2=O | inactive
34 | c1ccc2c(c1)ccc1ccccc12 | inactive
35 | Nc1ccc(N=Nc2ccccc2)c(N)c1 | inactive
36 | Cc1ccc(C(=O)O)cc1[N+](=O)[O-] | inactive
37 | COc1ccc([N+](=O)[O-])cc1N | inactive
38 | OCC(CO)(CBr)CBr | inactive
39 | Nc1cc(C(=O)O)c(O)c(S(=O)(=O)O)c1 | inactive
40 | Oc1ccc2c(c1)OCO2 | inactive
41 | c1ccncc1 | inactive
42 | CC(=O)OC1CC(C)OC(C)O1 (stereo unspecified) | inactive

Row | SMILES | Potency
43 | O=C(OCc1ccccc1)c1ccccc1O | inactive
44 | C/C=C/C=C/C=O | 39.8 µM (active)
45 | CCN(CC)c1ccc2c(C)cc(=O)oc2c1 | inactive
46 | c1c[nH]cn1 | inactive
47 | c1ccc(SCCSc2ccccc2)cc1 | inactive
48 | O=C(O)/C=C/c1ccc(/C=C/C(=O)O)cc1 | inactive
49 | CCCCOC(=O)COc1ccc(Cl)cc1Cl | inactive
50 | CC(=O)OC(C(=O)c1ccccc1)c1ccccc1 (stereo unspecified) | inactive
51 | CCCCCCN | inactive
52 | CC(=O)Nc1cccc(C)c1 | inactive
53 | CCC(Cl)CC(Cl)C(Cl)C(Cl)C(Cl)C(C)Cl (stereo unspecified) | inactive
54 | COc1ccc(C)cc1N | inactive
55 | CCc1ccc(C(c2ccc(CC)cc2)C(Cl)Cl)cc1 | inactive
56 | C[C@@H]1CC2(OC(O)[C@]3(C)O[C@H]23)O[C@H]2C[C@@]3(C)[C@@H]4CC[C@H]5C(C)(C)C(O[C@@H]6OC[C@@H](O)[C@H](O)[C@H]6O)CC[C@@]56C[C@@]46CC[C@]3(C)[C@@H]12 (stereo partly specified) | inactive
57 | O=[N+]([O-])c1ccccc1Nc1ccccc1 | inactive
58 | C=CC1CO1 (stereo unspecified) | inactive
59 | COc1cc(-c2ccc(N=C=O)c(OC)c2)ccc1N=C=O | inactive
60 | CCOC(=O)C1OC1c1ccccc1 (stereo unspecified) | inactive
61 | COc1ccc(C(=O)Nc2ccccc2)cc1[N+](=O)[O-] | inactive

Source: PubChem BioAssay (NCATS)
